# ELG1 DNA repair: blocks ELG1-dependent DNA repair in HEK293T cells; HEK293T ELG1-luciferase reporter, luminescence, 16 h; DNA damage induced by 5-fluorouridine; Potency, µM (highest dose often 46.1 µM), inactives show top-dose activity change, negative = inhibition, most hits filed as inhibitors; 330,000 tested, 2.3% active; AID 504467; note: nearly all actives have a fitted effect of over 55% in size
#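 Reporter activity after DNA damage by 5-fluorouridine is monitored. Compound-treated cells incubate 16 hr at 37 °C, then ONE-Glo is added for 30 min before luminescence reading.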
# ALOX12 inh: inhibitors of human 12S-lipoxygenase ALOX12 | P18054 | purified 12hLO, xylenol orange hydroperoxide absorbance | Potency, µM (titrated, usually from 108 µM), for the others: at the top dose activity change, negative = inhibition, hits mostly inhibitors | 580,000 tested, 1.1% active
# Target sequence (P18054 whole entry, looked up): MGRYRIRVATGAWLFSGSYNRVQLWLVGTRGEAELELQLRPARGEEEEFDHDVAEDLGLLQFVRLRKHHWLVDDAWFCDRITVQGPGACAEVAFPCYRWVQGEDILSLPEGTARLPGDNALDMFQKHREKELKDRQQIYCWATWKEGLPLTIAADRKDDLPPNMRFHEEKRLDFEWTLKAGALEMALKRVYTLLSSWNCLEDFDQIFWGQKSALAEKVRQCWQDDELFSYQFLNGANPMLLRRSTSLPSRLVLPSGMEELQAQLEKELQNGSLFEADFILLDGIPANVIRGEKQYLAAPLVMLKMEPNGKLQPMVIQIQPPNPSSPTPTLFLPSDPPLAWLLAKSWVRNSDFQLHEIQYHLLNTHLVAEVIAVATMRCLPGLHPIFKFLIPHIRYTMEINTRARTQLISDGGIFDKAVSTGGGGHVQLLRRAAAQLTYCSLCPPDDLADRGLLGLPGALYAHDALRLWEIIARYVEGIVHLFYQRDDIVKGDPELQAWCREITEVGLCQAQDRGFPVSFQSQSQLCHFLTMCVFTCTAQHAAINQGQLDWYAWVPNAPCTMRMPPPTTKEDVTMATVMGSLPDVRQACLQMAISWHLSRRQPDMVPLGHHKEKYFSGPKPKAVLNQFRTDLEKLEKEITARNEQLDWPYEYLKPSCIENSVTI
#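 Purified human 12hLO (150 nM final) in 25 mM Hepes, 0.01% Triton X-100, pH 7.0 was preincubated 15 min at room temperature with compound. Then 40 uM arachidonic acid was added, 30 min. Hydroperoxide was read by Fe-XO absorbance ratio 573/405 nm.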
# Gal4-VP16 FLuc: counter-screen for ROR gamma inhibitors: Gal4-VP16 reporter. Drosophila S2 Gal4-VP16 UAS-luciferase, luminescence, 20 h. 310,000 tested, 3.5% active. Potency, µM (doses to about 53.6 µM), without a hit: top-dose activity, negative = inhibition, actives largely listed as inhibitors. AID 2546;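 note: Gal4-VP16 expression switched on by copper sulfate through the metallothionein promoter; nearly all actives have a fitted effect of over 50% in size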
# DT40 TDP1 CPT: DT40-hTDP1 cell growth loss with CPT | 420,000 tested, 12% active | AID 686979 | chicken DT40 Tdp1-/-;hTDP1 cells + 20 nM CPT, ATP luminescence, 48 h | Potency, µM (doses to about 46.2 µM), for the others: top-dose activity change, negative = growth inhibition, most hits filed as inhibitors; note: nearly all actives have a fitted effect of over 55% in size
#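 Chicken DT40 Tdp1-/- cells stably complemented with human TDP1 were seeded at 400 cells/well in medium containing 20 nM camptothecin, exposed to pin-transferred compounds, and grown at 37 °C for at least 48 hr. Viability was read as ATP luminescence.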
# RORg inh: ROR gamma (mouse) transcription inhibition; Drosophila S2 Gal4-RORgamma UAS-luciferase reporter, 20 h; 310,000 tested, 5.4% active; Potency, µM (doses to about 53.6 µM), for inactives: top-dose activity change, negative = inhibition, hits mostly inhibitors; note: nearly all actives have a fitted effect of over 60% in size
#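 Stably transfected Drosophila Schneider cells are the test system, with ROR gamma fused to Gal4 and luciferase under UAS control; luminescence is read after 20 hr of 700 uM copper sulfate induction at ambient temperature.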
# TDP1 cell noCPT: qHTS for Inhibitors of human tyrosyl-DNA phosphodiesterase 1 (TDP1): qHTS in cells in absence of CPT. 420,000 tested, 15% active. Potency, µM (highest dose often 46.2 µM), inactives show at the highest dose activity change, negative = growth inhibition, usual class: inhibitors. DT40 Tdp1-/- hTDP1 cells, no CPT, ATP luminescence, 48 h; note: nearly all actives have a fitted effect of over 55% in size
#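 Luminescent ATP content (CellTiter-Glo) served as the growth readout. Knockout chicken DT40 cells expressing human TDP1 were exposed to compounds without camptothecin for a minimum 48 hr at 37 °C.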
# An asterisk follows results filed as active; ? = inconclusive; nt = no result shown; [ ] = remark or other dose. The list is not random: actives were taken first. Their share in the collection is about 15%. Calls come from the whole dose curve; as a rule, active = well fitted curve in the direction sought with a large enough effect; inconclusive = small, poorly fitted or top-dose-only effect, or another doubt; inactive = no such curve, though single readings can be large; an effect the other way counts as inactive or inconclusive. % is set by controls: 0 for no effect and ±100 for the full control effect; potency is the fitted concentration of half-maximal effect.
SMILES,ELG1 DNA repair,ALOX12 inh,Gal4-VP16 FLuc,DT40 TDP1 CPT,RORg inh,TDP1 cell noCPT
O=C(Cn1cnc2ccccc21)N/N=C/c1ccc([N+](=O)[O-])cc1,2%,1%,-8%,-7%,-1%,-5%
COC(=O)C1=C(C)N(Cc2ccccc2)C(=NCc2cc(OC)c(OC)c(OC)c2)N[C@H]1c1cccc(F)c1,?,nt,-1%,12µM*,1%,8.2µM*
COC(=O)c1ccc(COc2c(F)c(F)cc(F)c2F)o1,-5%,-20%,5%,-2%,0%,19%
Cc1nc(-c2cccnc2)[nH]c(=O)c1CC(=O)N(C)C(C)C(C)(C)C (stereo not given),nt,0%,nt,nt,nt,nt
COc1ccc(N2CCN(C(=O)Cc3ccc(OC)c(OC)c3)CC2)cc1,?,-23%,-29%,8.2µM*,?,16µM*
S=c1[nH]nc(COc2ccccc2)n1/N=C/c1cccc(Br)c1,6%,32µM*,-21%,?,-42%,-16%
CC1=C(C(=O)Nc2ccccc2F)C(c2ccsc2)C2=C(CC(c3ccccc3)CC2=O)N1 (stereo not given),?,20%,1%,26µM*,31%,26µM*
N#Cc1ccc(C(=O)N2CCC[C@H]2c2nc(-c3ccccc3)no2)cc1,nt,3%,nt,nt,nt,nt
CCN(c1ccccc1)S(=O)(=O)c1ccc(OC)c(NC(=O)C2CCC2)c1,-4%,260%,nt,?,nt,?
Cc1c(O)nc(SC2CC(=O)N(c3cc(Cl)cc(Cl)c3)C2=O)[nH]c1=O (stereo not given),nt,5.6µM*,nt,12%,nt,-6%
CCc1nc2c(OCc3ccccc3)cccn2c1N(C)C(=O)COc1ccccc1,nt,-3%,nt,23µM*,nt,?
O=C(CCCn1cnnn1)NC1CCCc2c1cnn2-c1ccccn1 (stereo not given),nt,1%,nt,nt,nt,nt
Cc1cc(NC(=O)c2cccc(S(=O)(=O)N3CCCCCC3)c2)n(-c2ccccn2)n1,-9%,-18%,-6%,?,14%,21µM*
C=CCNC(=S)N/N=C(\C)c1ccccn1,0.18µM*,?,0.11µM*,0.01µM*,0.028µM*,0.018µM*
Cc1ccc(Nc2nc(N/N=C\c3ccc4c(c3)OCO4)nc(N3CCOCC3)n2)cc1,?,-1%,-18%,8.2µM*,8.9µM*,9.2µM*
Cc1ccc(C(=O)O)cc1NC(=S)NC(=O)c1ccc(COc2ccccc2)cc1,22%,2.8µM*,-11%,?,?,?
COc1ccc(/C=N\NC(=O)c2ccccc2Br)cc1COc1ccc(F)cc1,7%,-56%,1%,?,?,18µM*
Cc1ccc(S(=O)(=O)N(C)Cc2ccc(C(=O)N/N=C/c3ccc(OC(F)F)cc3)cc2)cc1,-6%,-18%,-6%,15µM*,-6%,21µM*
CCN(CC)c1ccc(/C=C/C(=O)c2cccnc2)cc1,23µM*,-19%,-5%,?,6%,21µM*
O=C(Nc1cccc(C(F)(F)F)c1)c1ccc2c(c1)nnn2C1CCCC1,nt,9%,nt,?,nt,8.2µM*
CCOC(=O)CNc1nc(-c2ccccc2)c2cc(C)ccc2n1,nt,18%,nt,nt,nt,nt
COc1ccccc1C(=O)N1CCC2(CC1)NC(=O)N(c1cccc(F)c1)N2,nt,2.5µM*,nt,nt,nt,nt
CCCC(C)NC(=O)c1cnn(-c2ccccc2F)c1-n1cccc1 (stereo not given),nt,19%,nt,nt,nt,nt
CCOc1ccc(NC(=O)N2CCc3cc(OC)c(OC)cc3C2CNC(=O)NC(C)(C)C)cc1 (stereo not given),nt,2%,nt,nt,nt,nt
CNc1oc(-c2ccccc2)nc1S(=O)(=O)c1ccc(C)cc1,3%,?,-2%,-26%,-6%,-28%

# Source: PubChem (National Center for Advancing Translational Sciences (NCATS))
